3T3 cytotox = Cytotoxic Profiling in NIH 3T3 Cell Line of Diverse Libraries Using Quantitative High-Throughput Screening; NIH 3T3 viability, CellTiter-Glo ATP luminescence, 48-72 h; hit rate 4.3% among 94,000; Potency, µM (top dose mostly 96.7 µM), without a hit: at the top dose activity change, negative = cytotoxicity, hits mostly inhibitors; further: nearly all actives have a fitted effect of over 55% in size
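First NIH 3T3 cells are plated at 400 cells/well; next compound is pinned in; then plates incubate 48 or 72 hr at 37 °C; finally CellTiter-Glo is added and luminescence read after 10 min.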
Luciferase inh = Firefly luciferase inhibition profiling of diverse chemical library using quantitative high-throughput screening; Luciferin 4-monooxygenase (Photinus pyralis), P08659; purified P. pyralis luciferase, luminescence, biochemical; Potency, µM (titrated, usually from 115 µM), actives largely listed as inhibitors; hit rate 2.5% among 76,000; further: nearly all actives have a fitted effect of over 65% in size
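FLuc 10nM, D-luciferin 10uM, ATP 10uM, Mg acetate 10mM, Tris acetate pH 7.5, Tween/BSA; cpd qHTS; enzyme added last; CCD luminescence.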
NPR1 antag = Natriuretic polypeptide receptor (hNpr1) antagonism - Primary qHTS | hit rate 1.6% among 76,000 | HEK293 hNpr1 GloSensor cGMP, ANP-stimulated luminescence | Atrial natriuretic peptide receptor 1 (Homo sapiens), P16066 | Potency, µM (top dose mostly 46.3 µM), without a hit: at the highest dose activity change, negative = inhibition, actives largely listed as inhibitors; calls by dose curve; further: nearly all actives have a fitted effect of over 60% in size
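HEK293 cells stably expressing human Npr1 and cGMP GloSensor pGS-40F, loaded 2 h with 2% GloSensor reagent, given compound 30 min at room temperature. Luminescence read before and 20 min after 0.1 nM hNppA.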
GPT2 inh = Primary qHTS assay for inhibitors of Glutamate pyruvate transaminase 2 (GPT2) | hit rate 0.25% among 100,000 | Recombinant GPT2, coupled pyruvate oxidase/HRP Amplex Red fluorescence | Potency, µM (top dose mostly 57.7 µM), for inactives: top-dose activity change, negative = inhibition, actives largely listed as inhibitors | Alanine aminotransferase 2 (Homo sapiens), Q8TD30; further: nearly all actives have a fitted effect of over 60% in size
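Fluorescence of coupled pyruvate oxidase/HRP/Amplex Red system (50uM Amplex, 30 min, dark) reports pyruvate formed by GPT2. Enzyme reaction: 10ng/uL GPT2, 2mM L-alanine, 250uM a-KG, 30 min room temperature, pH 7.5; 50uM AOA control.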
HEK cytotox = Cytotoxic Profiling in HEK 293 Cell Line of Diverse Libraries Using Quantitative High-Throughput Screening. HEK 293 viability, ATP luminescence (CellTiter-Glo), 48-72 h. Potency, µM (doses to about 115 µM), for inactives: at the top dose activity change, negative = cytotoxicity, actives largely listed as inhibitors. hit rate 6.6% among 94,000. AID 1345083, 2018; further: nearly all actives have a fitted effect of over 60% in size
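250 HEK 293 cells/well; compound by pintool; incubated 48 or 72 hr at 37 degree Celsius; CellTiter-Glo added, 10 min RT, luminescence imaged.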
The depositor's hits bear a star; i = inactive; ? = inconclusive; . = not tested or not shown; ! = repeats disagree; [ ] = dose if it differs, or a comment. Most compounds without a hit are left out; they make up all but 10% or so of the library. Unless noted, the call rests on the fitted dose curve; in most records, active means well fitted curve in the direction sought with a large enough effect; inconclusive means small, poorly fitted or top-dose-only effect, or another doubt; inactive means no such curve, though single readings can be large; an effect the other way counts as inactive or inconclusive. On the % scale 0 is the no-effect control and ±100 the full control effect; potency means the concentration at half of the fitted maximal effect.

SMILES | 3T3 cytotox | Luciferase inh | NPR1 antag | GPT2 inh | HEK cytotox
Cc1ccc(-c2noc([C@@H]3Cc4nc[nH]c4CN3C(=O)NC3CCCCC3)n2)cc1 | ? | i | -22.5%[70.6 µM] | ? | 1.7%[172 µM]
COC[C@@H]1[C@H](C(=O)N2CCN(c3ccc(F)cc3)CC2)CCCN1Cc1ccccc1 | ? | . | . | i | ?
Cc1ccc(CNC(=O)[C@H]2CCC[C@H]2NC(=O)c2ccncc2)cc1 | i | i | -7.5% | 3.4% | i
COc1ccc(-c2cnc3[nH]cc(CC(=O)Nc4ccc(C(F)(F)F)cc4)c3c2)cc1 | 44.7µM* | i | -18.4%[70.6 µM] | 0.9%[88.5 µM] | ?
Cc1nnc(-c2cc(-c3cccnc3)ccn2)n1CCN1CCOCC1 | ? | i | 2.8%[70.6 µM] | 2.8%[88.5 µM] | 5.0%[172 µM]
CN1c2cc(C(=O)Nc3cc(F)cc(F)c3)ccc2C(=O)N2CCCCCC21 (centres undefined) | ? | ? | ? | i | ?
COCCC(=O)N1CCCC(N2CCN(c3cccc(C(F)(F)F)c3)CC2)C1 (centres undefined) | -18.1% | i | -0.6% | -3.7% | -31.9%
COc1ccc(-c2ccc(C(=O)N3CCCCC3)cc2)nn1 | 28.2µM* | . | . | . | ?
COC(=O)c1cccc(COCC2=CC(C)(C)COc3ccc(OC)cc32)c1 | ? | . | . | . | 28.2µM*
CCCOCCCNC(=O)c1c(C)noc1-c1ccc(C(C)(C)C)cc1 | ? | i | 2.6% | ? | 35.5µM*
O=C1COCC2(CN1Cc1ccccc1)CN(c1cccnc1)C2 | 89.1µM* | i | -1.7%[70.6 µM] | ? | -28.9%[172 µM]
COc1cncc(Nc2cnc3ccc(-c4ccc(OC)nc4)nn23)c1 | -24.4%[138 µM] | i | 1.3%[70.6 µM] | ? | ?
CN(Cc1ccc(-c2ccccc2)cc1)C(=O)c1ccc(F)cc1 | ? | i | -9.1%[70.6 µM] | -1.9%[88.5 µM] | 70.8µM*
Cc1nn(-c2ccccc2)c2c1C(C(C)C)N(C1CCCN(C(=O)C3CC3)C1)C2=O (centres undefined) | ? | . | . | . | 28.2µM*
O=C(N[C@@H]1CN(Cc2ccccn2)CCC[C@H]1O)c1ccc(OCc2ccccc2)cc1 | ? | i | -9.6%[70.6 µM] | ? | 89.1µM*
COc1ccccc1CN1CC(c2noc(-c3cc(C)cc(C)c3)n2)CC1=O (centres undefined) | ? | i | 4.2% | 0.9% | 44.7µM*
CCCCc1cc(C[C@H]2CNCC[C@H]2CC(=O)NCCNC(C)=O)no1 | 2.5%[174 µM] | i | 7.4%[70.6 µM] | -5.0%[88.5 µM] | i
Cn1cc(CN2CC[C@H](c3nc4ccccc4[nH]3)C2)c2ccccc21 | ? | i | -14.7%[70.6 µM] | -14.8%[88.5 µM] | 50.1µM*
CC1(C(=O)N2CCOc3c(O)cc(-c4cccc(Cl)c4)cc3C2)CCCO1 (centres undefined) | ? | i | -22.7% | i | 44.7µM*
Cc1noc(C)c1CN1CCNc2cc(Nc3ccccc3)ncc2C1 | -67.3%[138 µM] | 35.5µM* | -0.6%[70.6 µM] | i | ?
COc1ccc(F)cc1-c1ccc(CN2CCC(NC(=O)C3CCCCC3)C2)cc1 (centres undefined) | 31.6µM* | . | . | . | 44.7µM*
c1cc(CNC[C@H]2Cn3cc(-c4ccc5c(c4)OCCCO5)nc3CO2)ccn1 | -19.7%[138 µM] | 44.7µM* | -1.9%[70.6 µM] | -9.2%[88.5 µM] | -17.7%[172 µM]
O=C(Cc1ccc2c(c1)OCO2)N1CCNc2cnc(Nc3cccc(C(F)(F)F)c3)nc2C1 | ? | i | ? | i | ?
Oc1ccccc1-c1cnc2n[nH]c(-c3ccc4c(c3)OCO4)c2n1 | ? | ? | -18.6%[70.6 µM] | -7.5%[88.5 µM] | ?
COCCCNC(=O)c1cccc2c1CCN2C(=O)Nc1cccc(C)c1 | ? | 0.316µM* | 2µM* | i | ?
SMILES | 3T3 cytotox | Luciferase inh | NPR1 antag | GPT2 inh | HEK cytotox
O=C(Cc1c[nH]c2ncc(-c3cccnc3)cc12)NCc1cccc(F)c1 | 25.1µM* | i | -23.2%[70.6 µM] | -0.6%[88.5 µM] | ?
COC(=O)C1=C(C)N=C2SC=C(CC(=O)NCC3CC3)N2C1c1ccccc1OC (centres undefined) | -9.0% | i | -17.4% | -2.9% | ?
O=C(NCc1ccc(F)cc1F)C1CCN(C(=O)c2ncn3c2COC(c2ccc(F)cc2)C3)CC1 (centres undefined) | -17.2% | ? | -12.1% | 3.3% | -8.8%
COc1ccccc1-c1cc(C(=O)Nc2ccc(C)cc2)nn2cnnc12 | -18.1% | . | . | i | 35.5µM*
Cc1ccc(-n2c(C3CCN(C(=O)c4cccc(C)c4)CC3)n[nH]c2=O)cc1 | ? | i | 0.0% | -11.3% | -3.2%
COc1cccc(CC2(CO)CCCN(c3ccc(-c4nccn4C)nn3)C2)c1 (centres undefined) | ? | i | -9.7% | i | 20µM*
Cc1ccc(CN2CCCCCCNC(=O)CC2c2ccccc2)s1 (centres undefined) | ? | i | -15.4% | i | 39.8µM*
CN(C)[S+](=O)([O-])c1ccc2c(c1)OCCN(Cc1ccccc1Cl)C2 | 56.2µM* | i | -29.6%[70.6 µM] | 2.3%[88.5 µM] | ?
O[C@H]1[C@H](NCc2ccc(OC(F)(F)F)cc2)[C@H]2CO[C@H](O2)[C@@H]1N1CCN(c2ccccc2)CC1 | i | i | 0.0% | -5.8% | -15.7%
COc1ccc(NC(=O)c2cnc3c(c2)N(C(=O)Cc2ccc(C(C)C)cc2)CCC3)cc1OC | ? | i | ? | -11.3% | 31.6µM*
CN(CC1CCOCC1)C(=O)Cc1ccccc1 | 4.3% | i | -3.8% | i | 18.1%
COc1cccc(OCc2nc3c(n2Cc2ccccc2)C(=O)N(Cc2cccc(Cl)c2)CCN3)c1 | ? | i | -15.4% | -25.4% | 25.1µM*
COc1ccc(Nc2cc3c(cn2)NCCN(Cc2ccccc2)C3)cn1 | ? | i | -0.2%[70.6 µM] | ? | ?
COc1ccc(-c2cc(C[C@H]3CNCC[C@H]3CC(=O)NCc3ccccc3)no2)cc1 | 112µM* | i | -18.6%[70.6 µM] | 2.2%[88.5 µM] | 89.1µM*
c1csc(CN2CC[C@H](c3nc4ccccc4[nH]3)C2)c1 | 100µM* | ? | -27.7%[70.6 µM] | -20.4%[88.5 µM] | ?
CN(C)C(=O)c1cc(-c2cccc(F)c2)nc2c1cnn2C | ? | . | . | . | -26.8%[172 µM]
COc1ccccc1CNC(=O)CCn1ccn2nc3c(c2c1=O)CCCC3 | -9.6% | i | -0.1% | i | -0.1%
C=CCOC(=O)C1=C(C)N=C2SC=C(CC(=O)NCC(C)C)N2C1c1ccccc1Cl (centres undefined) | -15.0% | i | ? | i | ?
CCc1nc(-c2c3n(c(=O)n(Cc4ccc(F)c(F)c4)c2=O)CCCC3)no1 | -26.7% | i | -1.7% | -3.4% | 1.7%
